A selection: hits, their analogues and other compounds. The true share with any hit is near 9%.
JMJD2A Tudor = qHTS Assay for Inhibitors of JMJD2A-Tudor Domain; AlphaScreen JMJD2A-Tudor / H3K4me3 peptide binding; 390,000 compounds, 4.4% hits; AID 504339, 2011; Lysine-specific demethylase 4A (Homo sapiens), O75164; Potency, µM (doses to about 114 µM), for inactives: top-dose activity change, negative = inhibition, hits mostly inhibitors; also: % is scaled to controls: 0 for no effect and ±100 for the full control effect; nearly all actives have a fitted effect of over 50% in size
BAZ2B inh = qHTS Assay for Inhibitors of BAZ2B; 360,000 compounds, 4.4% hits; AID 504333, 2011; Potency, µM (doses to about 114 µM), for inactives: at the top dose activity change, negative = inhibition, hits mostly inhibitors; Bromodomain adjacent to zinc finger domain protein 2B (Homo sapiens), Q9UIF8; AlphaScreen BAZ2B-H3K14Ac peptide displacement; also: % is scaled to controls: 0 for no effect and ±100 for the full control effect; nearly all actives have a fitted effect of over 60% in size
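BAZ2B 50 nM plus b-H3(5-23)K14Ac 50 nM, PBS pH 7.4/0.01% Tween-20, 30 min RT; compound added (max 110 uM), 30 min RT; streptavidin donor/Ni-chelate acceptor beads 10 ug/mL final, 20 min dark; AlphaScreen read.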
G9a block = qHTS Assay for Inhibitors of Histone Lysine Methyltransferase G9a. Histone-lysine N-methyltransferase EHMT2 (Homo sapiens), Q96KQ7. 350,000 compounds, 8.8% hits. G9a H3K9 monomethylation, AlphaScreen, 2 h. Potency, µM (highest dose often 102 µM), inactives show at the highest dose activity, negative = inhibition, hits mostly inhibitors. AID 504332, 2011; also: % is scaled to controls: 0 for no effect and ±100 for the full control effect; nearly all actives have a fitted effect of over 75% in size
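Step 1: enzyme (final 20 nM) with compound, 15 min RT. Step 2: substrate peptide 500 nM and SAM 20 uM, 2 h RT. Step 3: anti-H3K9me1 antibody and AlphaScreen beads, 10 min, then plate read.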
HP1b binding inh = HTS for Inhibitors of HP1-beta Chromodomain Interactions with Methylated Histone Tails | Chromobox protein homolog 1 (Homo sapiens), P83916 | AlphaScreen HP1-beta / biotin-H3K9me3 peptide binding | Potency, µM (top dose mostly 114 µM), inactives show top-dose activity change, negative = inhibition, usual class: inhibitors | 390,000 compounds, 0.56% hits; also: nearly all actives have a fitted effect of over 70% in size
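HP1-beta protein (50 nM final) preincubated 30 min at room temperature with biotinylated H3(1-18)K9me3 peptide (50 nM) in PBS pH 7.4, 0.01% Tween-20, then compound added for 30 min. AlphaScreen streptavidin donor/nickel chelate acceptor beads (10 ug/mL final), 30 min dark, luminescence read.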
PLK1 PBD inh = qHTS for Inhibitors of PLK1-PDB (polo-like kinase 1 - polo-box domain): Primary Screen. Serine/threonine-protein kinase PLK1 (Homo sapiens), P53350. Plk1 PBD binding of FITC phosphopeptide, fluorescence polarization. Potency, µM, for the others: max response, negative = inhibition, actives largely listed as inhibitors. 360,000 compounds, 2.8% hits. AID 720504, 2013; also: series mostly up to about 57 µM; % is scaled to controls: 0 for no effect and ±100 for the full control effect; nearly all actives have a fitted effect of over 65% in size
12-LOX inh = Primary qHTS assay for inhibitors of human arachidonate 12S-lipoxygenase (ALOX12): Round 2. Polyunsaturated fatty acid lipoxygenase ALOX12 (Homo sapiens), P18054. purified 12hLO, xylenol orange hydroperoxide absorbance. Potency, µM (top dose mostly 108 µM), for inactives: at the top dose activity change, negative = inhibition, hits mostly inhibitors. 580,000 compounds, 1.1% hits. AID 1671190, 2021; also: % is scaled to controls: 0 for no effect and ±100 for the full control effect
Target sequence (P18054 whole entry, looked up): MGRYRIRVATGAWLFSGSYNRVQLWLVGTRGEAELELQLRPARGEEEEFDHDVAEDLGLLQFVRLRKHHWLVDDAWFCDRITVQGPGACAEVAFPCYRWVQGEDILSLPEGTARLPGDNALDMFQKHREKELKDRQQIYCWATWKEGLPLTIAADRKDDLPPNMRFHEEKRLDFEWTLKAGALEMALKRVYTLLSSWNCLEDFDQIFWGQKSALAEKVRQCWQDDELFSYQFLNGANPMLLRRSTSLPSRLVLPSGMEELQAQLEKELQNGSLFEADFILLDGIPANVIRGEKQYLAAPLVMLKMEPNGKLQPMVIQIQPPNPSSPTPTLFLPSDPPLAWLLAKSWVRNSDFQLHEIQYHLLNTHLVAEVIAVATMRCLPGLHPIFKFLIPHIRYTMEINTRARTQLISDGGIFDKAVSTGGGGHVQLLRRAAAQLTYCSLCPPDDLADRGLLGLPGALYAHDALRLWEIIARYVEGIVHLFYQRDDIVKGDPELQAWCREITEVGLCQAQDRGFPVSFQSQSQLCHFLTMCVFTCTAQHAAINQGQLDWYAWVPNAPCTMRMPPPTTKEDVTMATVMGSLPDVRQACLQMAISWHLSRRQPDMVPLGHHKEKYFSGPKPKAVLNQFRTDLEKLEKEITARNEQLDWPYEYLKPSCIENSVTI
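Hydroperoxide product was detected by ferrous iron/xylenol orange as the 573 to 405 nm absorbance ratio. Arachidonic acid at 40 uM (final) was turned over for 30 min at room temperature by 150 nM human 12hLO, pH 7.0 Hepes buffer, after 15 min compound preincubation.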
* marks the source's active call; other numbers are inactive results; ? = inconclusive; / = no result given; ! = not active in a repeat; [ ] = dose if it differs, or a comment. Calls follow the shape of the dose curve; as a rule, active = well fitted curve in the direction sought with a large enough effect; inconclusive = small, poorly fitted or top-dose-only effect, or another doubt; inactive = no such curve, though single readings can be large; an effect the other way counts as inactive or inconclusive. Potency is read from the fitted curve at half-maximal effect.

SMILES	JMJD2A Tudor	BAZ2B inh	G9a block	HP1b binding inh	PLK1 PBD inh	12-LOX inh
CCOC(=O)CN1C(=O)CC(c2ccc([N+](=O)[O-])cc2)C1=O (stereo not given)	-3.3%	-2.2%	44.7µM*	28.5%	-19.6%	83.0%
COc1ccc(NC(=O)Nc2cccc3c2O[C@H](CN(C)C(=O)Nc2ccc(C(F)(F)F)cc2)[C@@H](C)CN([C@H](C)CO)C3=O)cc1	-22.1%	/	/	49.5%	0.9%	/
CC(C)CCC(CCNC(C)c1cccs1)C1CCOC(C)(C)C1 (stereo not given)	/	/	/	/	/	1.78µM*
CN(Cc1ccccn1)C(=O)CC1C(=O)NCCN1Cc1ccc(F)cc1Cl (stereo not given)	?	56.2µM*	/	13.5%	-20.9%	39.7%
O=C1/C(=C/c2ccc(Cl)cc2)Cc2ccccc21	/	/	/	/	/	-6.7%
O=C(Nc1nc2ccccc2n1CCN1CCCC1)C1CCCCC1	-25.7%	50.1µM*	8.8%[12.7 µM]	14.8%	-8.3%	2.0%
O=C1C2C3C=CC(C4CC34)C2C(=O)N1/N=C/c1ccc([N+](=O)[O-])s1 (stereo not given)	-4.3%[57.1 µM]	8.0%	25.9%[59 µM]	31.8%	-24.2%	5.6%
CN(Cc1ccccc1)C(=O)c1cccc(N2C(=O)C3CC=CCC3C2=O)c1 (stereo not given)	4.0%	0.5%	-6.7%[2.33 µM]	50.2%	-0.5%	4.7%
Cc1ccc2oc3c(c(=O)c2c1)C(c1cccs1)N(CCCN(C)C)C3=O (stereo not given)	-22.4%	-23.2%	39.8µM*	17.6%	?	/
CC(C)/C=N/NC(=O)C1CC1	/	/	/	/	/	-2.1%
CCCCn1c(=O)[nH]c(=O)c2c1nc(-c1ccc(-c3ccccc3)cc1)n2C	-7.4%	0.6%	39.8µM*	49.1%	0.1%	-18.6%
COc1ccc(NC(=O)N(C)C[C@@H]2Oc3ccc(NC(=O)NC(C)C)cc3CC(=O)N([C@H](C)CO)C[C@@H]2C)cc1	-6.9%	/	/	46.9%	-12.7%	-25.6%
COc1ccc(OC)c(NC(=O)CSc2nncc3ccc(OC)c(OC)c23)c1	-33.1%	79.4µM*	/	9.3%	?	?
CCN(CC)CCC(c1ccc(N(C)C)cc1)c1c(OC)cc(OC)c2c1OC(=O)CC2c1ccc(N(C)C)cc1 (stereo not given)	12.6µM*	/	/	14.1µM*	/	/
Cc1cc(C)n2nc(S(=O)(=O)N(C)Cc3ccccc3)nc2n1	13.5%	-3.2%	-26.2%[12.7 µM]	37.6%	-1.8%	0.0%
CC1(C)CC(=O)C(CC(=O)NC(=O)NCc2ccccc2)=C(O)C1	-11.0%	4.0%	21.5%[59 µM]	31.8%	-0.6%	0.0%
C=CCNc1nc(=S)[nH]c2cc(OC)c(OC)cc12	?	-23.1%	25.1µM*	15.5%	-9.6%	-11.9%
O=C(Nc1ccc(Cl)cc1)Nc1cccnc1	-15.1%	0.3%	-4.8%[12.7 µM]	9.4%	-9.0%	-28.6%
C=C(C)CN(CC)C(=O)Cc1cccs1	/	/	/	/	/	-31.8%
COC(=O)[C@@H]1[C@H]2C[C@H]3c4[nH]c5ccccc5c4CCN3C[C@@H]2CC[C@@H]1O	?	3.7%	21.2µM*!	31.7%	-6.4%	-7.0%[22.9 µM]
O=C1C(Cl)=C(N2CCOCC2)C(=O)N1c1cccc(C(F)(F)F)c1	-11.6%	8.1%	79.4µM*	72.3%	?	-7.1%
O=S(=O)(c1ccc(Br)cc1)c1nc(-c2ccco2)oc1NCCCn1ccnc1	?	50.1µM*	44.7µM*	-0.9%	-14.0%	-3.2%
CCN(C(=O)CSc1nnc(Nc2ccccc2C)s1)C1CCS(=O)(=O)C1 (stereo not given)	-13.6%	9.1%	50.1µM*	21.5%	-7.9%	-0.4%
O=C(O)c1ccc(Nc2cccc(F)c2)c([N+](=O)[O-])c1	-15.7%	-5.7%	-8.1%	28.6%	-15.0%	0.0%
CN(C)C(=S)Nc1ccc2c(c1)OCO2	-2.8%	-22.0%	8.91µM*	-34.8%	6.7µM*	?
SMILES	JMJD2A Tudor	BAZ2B inh	G9a block	HP1b binding inh	PLK1 PBD inh	12-LOX inh
O=C(c1cc2cc([N+](=O)[O-])ccc2oc1=O)n1cccn1	-20.5%	-13.8%	44.7µM*	17.5%	-0.3%	?
CCCCC(=O)Nc1cc(OCC)c(NC(=O)c2ccccc2[N+](=O)[O-])cc1OCC	-9.4%	-0.8%	7.9%[12.7 µM]	21.8%	1.7%	4.2%[57.4 µM]
COC(=O)C[C@@H]1CC[C@H](NC(=O)c2ccccc2)[C@@H](CO)O1	/	/	/	/	-9.7%	-2.9%
FC(F)(F)c1ccc(Cl)c(N/N=C/c2ccccc2Cl)c1	/	/	/	/	/	35.5µM*
CN(CCO)C(=O)c1ccc(-c2nn(C)c(=O)c3ccccc23)cc1	0.7%	-17.2%	15.4%	12.3%	-0.4%	3.9%
CCOC(=O)c1c(C)oc2c1c(C=NC1CCS(=O)(=O)C1)c(O)c1ccccc12 (stereo not given)	-15.2%	-1.2%	-136.7%	16.8%	-2.7%	1.9%
N=c1c2c(-c3ccccc3)c(-c3ccccc3)n(Cc3ccco3)c2ncn1CCCn1ccnc1	?	?	?	-22.8%	7.9%	2.6%
Cc1ccc2nc(NC(=O)COC(=O)CSc3nc(C)cc(C)n3)sc2c1	-12.8%	-37.0%	44.7µM*	33.8%	-17.4%	?
Cn1cccc1/C=N/NC(=O)c1cc(-c2cccs2)nc2ccccc12	?	22.4µM*	31.6µM*	?	-8.6%	-28.8%
CC(=O)c1nc(N2C(=O)CC(Cc3ccc(C)cc3)C2=O)sc1C (stereo not given)	-24.0%	?	1.41µM*	37.5%	-10.4%	-10.6%
COc1ccc(S(=O)(=O)N2CCN(c3ccc(C)cc3C)CC2)cc1OC	?	0.6%	?	0.6%	23.8µM*	413.6%
CNCCc1ccccn1	?	?	5.1%[21.5 µM]	?	-1.2%	-12.9%
COc1ccc(C(=S)N2CCN(c3cccc(Cl)c3)CC2)c(OC)c1	?	?	10µM*	?	11.9µM*	?
COc1cccc(/C=C2\SC(=S)N(CCC(=O)Nc3ccc(O)cc3)C2=O)c1	-17.3%	-31.5%	19.8%	12.9%	-7.0%	79.6%
Cc1ccsc1CN(C)CC(=O)Nc1ccc([N+](=O)[O-])cc1Cl	-28.6%	-32.6%	39.8µM*	?	-16.1%	-9.9%
CN(C)c1ccc(NC(=O)CN2CCC(NC(=O)C3CCCCC3)CC2)cc1	?	-38.0%	?	-18.4%	-12.3%	-14.2%
COC(=O)c1c(NC(C)=O)sc(C(=O)Nc2ccccc2)c1C	-11.1%	-14.0%	8.0%	-0.4%	-5.2%	0.0%
CCc1nnc(NC(=O)C(NC(=O)c2ccccc2Cl)C(C)C)s1 (stereo not given)	-11.6%	-17.4%	?	1.9%	-9.6%	-10.7%
